Source: PubChem
Pf Dd2 inh: blocks growth of Plasmodium falciparum Dd2 parasites | P. falciparum Dd2 growth, SYBR Green, 72 h; active compounds read low | activity change, % at 10 µM | 2.3% of 94,000 active | AID 1159554; in the data active = activity change below about -80%; inconclusive = no clear call, values can overlap the other calls
T cruzi growth-1: inhibitors of T. cruzi proliferation; inhibition, % at 8.34 µM; 5.9% of 77,000 active; T. cruzi beta-gal in NIH3T3, GalScreen luminescence, 90 h;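 active = mean inhibition above about 93%, with at least 55% of replicates each passing it, limit read from the data, passing the limit was not always enough; inconclusive = only one of those two conditions holds; inactive = neither condition holds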
C diff HTS: C. difficile growth inhibition; AID 1259249; growth activity, negative = inhibition, % at 16 µg/mL (by protocol); 0.25% of 86,000 active; Clostridium difficile clinical isolate growth, OD600, 24 h; active compounds read low;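 active = mean growth activity at or below -80% and every replicate also at or below -80%; inconclusive = mean at or below -80% but some replicate above -80%; inactive = mean growth activity above -80%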;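 note: 0% = DMSO wells and -100% = levofloxacin 16 µg/mL wells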
T cruzi growth-2: inhibitors of T. cruzi proliferation; AID 651739; T. cruzi beta-gal in NIH3T3, GalScreen luminescence, 90 h; shares compounds with T cruzi growth-1; inhibition, % at 8.35 µM; 72% of 5,600 active;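 active = mean replicate inhibition above about 95% and at least 55% of replicates individually reaching it, limit read from the data; inconclusive = only one of the two criteria is met; inactive = neither criterion is met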
T cruzi growth-3: Trypanosoma cruzi proliferation inhibition. inhibition, % at 2.09 µM. 21% of 5,600 active. shares compounds with T cruzi growth-1. T. cruzi beta-gal in NIH3T3, GalScreen luminescence, 90 h;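 active = mean inhibition above about 95%, with at least 55% of replicates also reaching it, limit read from the data; inconclusive = meets just one of the two conditions; inactive = meets neither condition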;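 note: plate controls were neutral control median for no effect and positive control median for full effect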
NIH3T3 tox: cytotoxicity in mouse NIH/3T3 fibroblasts; shares compounds with T cruzi growth-1; NIH/3T3 viability, CellTiter-Glo ATP luminescence, 90 h; cytotoxicity (signal decrease), % at 8.35 µM; 14% of 5,600 active;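 active = mean signal decrease across replicates above about 35% based on untreated-well scatter, with enough replicates individually passing, limit read from the data; inconclusive = no rule stated though some were filed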;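 note: 0% = median of neutral control wells and 100% = median of positive control wells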
NIH3T3 tox 2: NIH/3T3 (mouse) viability loss; inhibition, % at 24.9 µM; NIH/3T3 viability, CellTiter-Glo ATP luminescence, 90 h; shares compounds with T cruzi growth-1; 56% of 5,600 active; AID 651744;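 active = mean loss of cell viability signal at or above a set limit, and enough replicates individually reaching it; inconclusive = meets only the mean limit or only the replicate share; inactive = meets neither condition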;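 note: 0% = median of neutral control wells and 100% = median of positive control wells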
The depositor's hits bear a star; ! = not active in a repeat. Only some compounds are listed: those with a hit (about 6.7% of all), similar ones and a draw of the others.

Screening COc1ccc(S(=O)(=O)N(C)C[C@@H]2OCCCC[C@H](C)Oc3ccc(NC(=O)Nc4ccc(F)cc4)cc3C(=O)N([C@@H](C)CO)C[C@@H]2C)cc1 returned Pf Dd2 inh -79, T cruzi growth-1 116*, C diff HTS 2, T cruzi growth-2 108*, T cruzi growth-3 93, NIH3T3 tox -17 and NIH3T3 tox 2 -11.
CC(C)(C)[S@@](=O)N1Cc2cc(C(=O)NCCc3ccncc3)nc(-c3cccc(-c4cccc(C#N)c4)c3)c2[C@H]1CCO was read as Pf Dd2 inh -43 and T cruzi growth-1 78.
Screening CC(C)NC(=O)Nc1ccc2c(c1)C(=O)N([C@@H](C)CO)C[C@@H](C)[C@H](CN(C)Cc1ccccc1)OCCCC[C@H](C)O2 returned Pf Dd2 inh -36, T cruzi growth-1 102*!, C diff HTS 2, T cruzi growth-2 64, T cruzi growth-3 -3, NIH3T3 tox -18 and NIH3T3 tox 2 12.
Screening COc1ccc(NC(=O)N2C[C@H]3[C@@H](c4ccccc42)[C@H](CO)N3C(=O)C2CCCCC2)cc1 returned Pf Dd2 inh 7, T cruzi growth-1 71 and C diff HTS 4.
`COc1ccc(NC(=O)N2CCCCN3[C@H](CO)[C@H](c4ccc(C#Cc5ccccn5)cc4)[C@@H]3C2)cc1` gave Pf Dd2 inh inconclusive, T cruzi growth-1 44 and C diff HTS -6.
O=C(Nc1cccc(F)c1)N1CCCCN2[C@@H](CO)[C@@H](c3ccc(C#Cc4cccnc4)cc3)[C@@H]2C1 was read as Pf Dd2 inh -72, T cruzi growth-1 100*, C diff HTS 34, T cruzi growth-2 106*, T cruzi growth-3 100*, NIH3T3 tox 59* and NIH3T3 tox 2 103*.
`O=C(C[C@@H]1CC[C@H]2[C@@H](COC[C@@H](O)CN2C(=O)Nc2ccc(Cl)c(Cl)c2)O1)NCc1ccc(F)cc1` gave Pf Dd2 inh 2, T cruzi growth-1 -34 and C diff HTS -28.
C[C@@H](O)C#Cc1ccc([C@@H]2[C@H](CO)N3CCCCN(C(=O)c4ccncc4)C[C@@H]23)cc1 was read as Pf Dd2 inh 30, T cruzi growth-1 1 and C diff HTS -6.
O=C(Nc1ccc(-c2ccccc2)cc1)[C@H]1[C@H](CO)[C@H]2Cn3c(cccc3=O)[C@H]2N1CC1CCOCC1 was read as Pf Dd2 inh -19, T cruzi growth-1 63 and C diff HTS -9.
Screening C[C@@H]1CN([C@@H](C)CO)C(=O)c2cccc(NS(=O)(=O)c3cn(C)cn3)c2O[C@@H]1CN(C)C(=O)NC1CCCCC1 returned Pf Dd2 inh -6, T cruzi growth-1 -85 and C diff HTS -4.
COc1cccc(S(=O)(=O)Nc2ccc3c(c2)[C@H]2C[C@H](CC(=O)NCc4cccc(F)c4)O[C@H](CO)[C@H]2O3)c1 was read as Pf Dd2 inh -32, T cruzi growth-1 58 and C diff HTS -5.
`C[C@@H]1CCCCO[C@H](CN(C)Cc2ccccc2)[C@@H](C)CN([C@@H](C)CO)C(=O)c2cc(NC(=O)Nc3ccccc3)ccc2O1` gave Pf Dd2 inh -74.
For C[C@@H]1CN([C@H](C)CO)C(=O)c2cccc(N(C)C)c2O[C@H]1CN(C)Cc1ccc(Cl)c(Cl)c1 the results were Pf Dd2 inh -28, T cruzi growth-1 82 and C diff HTS 6.
Screening O=C(Nc1ccccc1)N[C@@H]1CC[C@H](CCn2cc(-c3ccccc3F)nn2)O[C@H]1CO returned Pf Dd2 inh -48 and C diff HTS 2.
CC(=O)N1[C@@H]2Cn3c(ccc(C4=CCCCC4)c3=O)[C@H]1[C@@H](C(=O)N[C@H](C)c1ccccc1)[C@@H]2CO was read as T cruzi growth-1 24 and C diff HTS -17.
C/C=C/c1ccc([C@@H]2[C@@H](C#N)N(c3ncc(CC)s3)[C@@H]2CO)cc1 was read as Pf Dd2 inh -37, T cruzi growth-1 inconclusive, C diff HTS 6, T cruzi growth-2 101*, T cruzi growth-3 107*, NIH3T3 tox 19 and NIH3T3 tox 2 38*.
For C[C@H]1CN([C@@H](C)CO)S(=O)(=O)c2ccc(C#CC3CC3)cc2O[C@@H]1CN(C)Cc1ccccn1 the results were Pf Dd2 inh -46, T cruzi growth-1 109*, C diff HTS -11, T cruzi growth-2 91, T cruzi growth-3 71, NIH3T3 tox 27 and NIH3T3 tox 2 80*.
`C[C@@H]1CCCCO[C@@H](CN(C)C)[C@@H](C)CN([C@@H](C)CO)C(=O)c2cc(NC(=O)Nc3cccc4ccccc34)ccc2O1` gave T cruzi growth-1 78 and C diff HTS 6.
C[C@@H]1CN([C@@H](C)CO)C(=O)c2cccc(NC(=O)c3ccncc3)c2O[C@H]1CN(C)CC1CCCCC1 was read as Pf Dd2 inh -44, T cruzi growth-1 78 and C diff HTS 8.
For CC(C)CC#Cc1ccc2c(c1)O[C@H](CN(C)C(=O)Cc1ccccc1)[C@H](C)CN([C@H](C)CO)S2(=O)=O the results were Pf Dd2 inh -46, T cruzi growth-1 125*, C diff HTS 22, T cruzi growth-2 94, T cruzi growth-3 74, NIH3T3 tox -13 and NIH3T3 tox 2 106*.
For O=C(N[C@@H]1CC[C@H](CCn2cc(Cc3ccccc3)nn2)O[C@H]1CO)c1ccccn1 the results were Pf Dd2 inh -15, T cruzi growth-1 56 and C diff HTS -2.
Screening COc1ccc(S(=O)(=O)N(C)C[C@@H]2OCCCC[C@@H](C)Oc3ccc(NS(=O)(=O)c4ccc(F)cc4)cc3C(=O)N([C@H](C)CO)C[C@H]2C)cc1 returned Pf Dd2 inh -48, T cruzi growth-1 101*, C diff HTS 16, T cruzi growth-2 111*, T cruzi growth-3 67, NIH3T3 tox 22 and NIH3T3 tox 2 -6.
COc1ccc(CN(C)C[C@@H]2OCCCC[C@H](C)Oc3ccc(NC(=O)Nc4cccc5ccccc45)cc3C(=O)N([C@@H](C)CO)C[C@H]2C)cc1 was read as Pf Dd2 inh -80, T cruzi growth-1 94 and C diff HTS -57.
COc1ccc(CN(C)C[C@H]2Oc3ccc(NS(=O)(=O)c4ccc(C)cc4)cc3CC(=O)N([C@@H](C)CO)C[C@@H]2C)cc1 was read as Pf Dd2 inh -22, T cruzi growth-1 104*, C diff HTS -12, T cruzi growth-2 110*, T cruzi growth-3 8, NIH3T3 tox 4 and NIH3T3 tox 2 4.
C[C@@H]1CCCCO[C@@H](CN(C)S(=O)(=O)c2ccc(F)cc2)[C@H](C)CN([C@H](C)CO)C(=O)c2cc(NC(=O)NC3CCCCC3)ccc2O1 was read as Pf Dd2 inh -72, T cruzi growth-1 81 and C diff HTS 16.
